KLK7 zymogen act = proKLK7 zymogen activators, primary screen, biochemical, fluorescence intensity. hit rate 0.9% among 370,000. activation, % at 7 µM. purified proKLK7, EDANS-DABCYL substrate fluorescence; 100% is mature enzyme control, 0% vehicle. Kallikrein-7 (Homo sapiens), P49862;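 active = activation above the mean of all tested compounds plus 3 SD, computed per campaign excluding outliers beyond control limits, cut at about 13% in these data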
PfGluPho inh = PfG6PD enzyme inhibitors, primary screen, biochemical, fluorescence intensity, uHTS. glucose-6-phosphate dehydrogenase-6-phosphogluconolactonase (Plasmodium falciparum 3D7). AID 504690, 2011. inhibition, % at 20 µM. PfGluPho enzyme, NADPH resazurin-diaphorase fluorescence. hit rate 0.78% among 350,000;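 active = inhibition reaching at least a set limit at 20 µM in the primary screen, cut at about 59% in these data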;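 note: 0% = DMSO wells with substrate and 100% = DMSO wells lacking glucose-6-phosphate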
FAS-TE inh = FAS thioesterase domain inhibitors, primary screen, biochemical, fluorescence intensity, uHTS; Fatty acid synthase (Homo sapiens), P49327; recombinant FAS-TE, OMFH fluorogenic substrate, fluorescence endpoint; inhibition, % at 15 µM; hit rate 0.67% among 360,000; AID 602261, 2012;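 active = compounds whose normalised, plate-corrected inhibition of enzyme fluorescence in the single-dose primary screen is 50% or more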;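 note: 0% = DMSO with enzyme and 100% = substrate without enzyme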
Neddylation inh = inhibitors of cullin neddylation, primary screen, biochemical, TR-FRET, uHTS, NAE and Ubc12 | calls only at 25 µM | hit rate 0.58% among 360,000; in the data active = inhibition above about 36%
FAS-TE inh conf = FAS thioesterase domain inhibitors, confirmation, biochemical, fluorescence intensity, single concentration; shares compounds with FAS-TE inh; recombinant FAS-TE, OMFH fluorogenic substrate; inhibition, % at 15 µM; hit rate 45% among 2,300; AID 624325, 2012;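 active = compounds inhibiting the enzyme by at least 50% at 15 µM in any one of the replicates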;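 note: 0% = enzyme with DMSO only and 100% = wells lacking enzyme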
* = called active by the depositor; i = inactive; / = not tested or not shown. Only some compounds are listed: those with a hit (about 2.7% of all), similar ones and a draw of the others.

SMILES | KLK7 zymogen act | PfGluPho inh | FAS-TE inh | Neddylation inh | FAS-TE inh conf
NNC(=O)c1ccc(Cn2cc(Cl)cn2)o1 | 0 | 8 | -8 | i | /
CN(C)S(=O)(=O)c1ccc(SCC(=O)Nc2ccc3c(c2)OCCO3)nc1 | 0 | 46 | 3 | i | /
Cc1ccc(CS(=O)(=O)c2ncc(Cl)c(C(=O)Nc3ccc(OC(F)F)cc3)n2)cc1 | -1 | 20 | 52* | i | 43
Fc1ccc(-c2nc3ccc(Br)cn3c2Cc2cccc(F)c2)cc1 | 0 | / | -4 | i | /
O=C1C(c2ccccc2)=NCCN1C(c1ccc(F)cc1)c1nc2ccccc2[nH]1 (stereo not given) | 0 | / | -4 | i | /
COc1ccc(C(=O)OCC(=O)NC(=O)NCc2ccccc2)cc1[N+](=O)[O-] | 0 | 2 | 26 | i | /
Cc1ccc(C(=O)NCc2ccccc2)c(F)c1F | 1 | -4 | 1 | i | /
COc1cc(C(=O)N/N=C/c2coc3ccc(Cl)cc3c2=O)ccc1O | 0 | -7 | 59* | i | 66*
CCCN(CC(=O)Nc1cc(Cl)cc(Cl)c1)CC(=O)Nc1ccc(F)c(F)c1F | 0 | 30 | 51* | i | 34
O=C(NCCCc1ccccc1)c1cccc([N+](=O)[O-])c1 | 0 | -9 | 67* | i | 51*
CC[C@@]12C(=O)N(c3cccc(F)c3)C(=O)N1[C@H](c1ccc(Cl)cc1)[C@@H]1C(=O)N(C3CCCCC3)C(=O)[C@@H]12 | 0 | 18 | 67* | i | 22
CCOc1cc(/C=N\Nc2nc(Nc3ccccc3)nc(N3CCOCC3)n2)ccc1OC(=O)c1ccco1 | 0 | 5 | 72* | i | 17
Cc1ccc(-c2cc(-c3ccccc3)nc(NN)n2)cc1 | -1 | 4 | -5 | i | /
O=C(NCCCCc1ccccc1)c1cccc([N+](=O)[O-])c1 | 0 | -2 | 54* | i | 65*
N#Cc1cccc(N=c2ssnc2Cl)c1 | 0 | 80* | / | / | /
COCCCNc1oc(-c2ccccc2Cl)nc1C#N | 0 | 1 | -2 | i | /
O=C(c1cc(COc2cccc(C(F)(F)F)c2)on1)N1C[C@@H]2CCC[C@H]1C2 | 0 | 12 | 56* | i | 24*
O=C(NCC(c1ccco1)N1CCc2ccccc2C1)c1ccc([N+](=O)[O-])cc1 (stereo not given) | 0 | 12 | 60* | i | 11
Cc1ccc(NC(=O)Cn2nnc(-c3ccccc3F)n2)c(C)c1 | 1 | / | / | / | /
COc1ccc(N2C(=O)NC3CC2(C)Oc2ccc(Br)cc23)cc1OC (stereo not given) | 1 | -1 | 59* | i | 74*
COCC(=O)N1[C@H](CO)[C@@H](c2ccc(-c3cccnc3)cc2)[C@H]1CN(C)S(=O)(=O)c1ccccc1[N+](=O)[O-] | 0 | / | / | / | /
CN(C(=O)Nc1ccc(Cl)cc1Cl)[C@H]1c2cc(Br)ccc2OC[C@H]1CO | 1 | 10 | 50* | i | 50*
CC(=O)c1cc(C#N)c(SCCC(C)C)nc1C | / | 6 | 56* | i | 48
O=S(=O)(c1ccccc1)c1nnn2c1nc(NC1CCN(Cc3ccccc3)CC1)c1ccccc12 | -16 | 0 | 82* | i | 79*
COc1ccc(S(=O)(=O)Nc2cccc(-c3ccc(N4CCCCCC4)nn3)c2)cc1OC | 0 | 4 | 54* | i | 47
SMILES | KLK7 zymogen act | PfGluPho inh | FAS-TE inh | Neddylation inh | FAS-TE inh conf
CSc1nc2ncc3c(n2n1)CC1c2ccccc2CCN1C3=O (stereo not given) | 2 | -29 | 2 | / | /
O=C(O)c1ccc(N/N=C/c2ccc(-c3cc(Cl)ccc3Cl)o2)cc1 | 0 | -7 | 81* | / | 84*
Cc1ccc2[nH]c(=O)c(CN(CCCN3CCOCC3)Cc3nnnn3C3CCCC3)cc2c1 | 2 | -11 | -3 | i | /
O=C(Nc1cccc([N+](=O)[O-])c1)Nc1ccc2c(c1)CCC2 | 0 | 19 | 53* | i | 14
CC(C)(C)OC(=O)N[C@@H](Cc1ccccc1)c1nnc(S(=O)(=O)Cc2ccccc2)o1 | -1 | / | / | / | /
Cc1cc(C)c2c(=O)n3c(nc2c1)C(Cc1ccccc1)NC(=O)c1cc2ccccc2cc1-3 (stereo not given) | -1 | -9 | 86* | i | 5
COc1ccc(CCCc2nnc(SCC(=O)Nc3cc(C)c(C)cc3Br)o2)cc1 | 0 | 3 | 22 | i | /
Cc1[nH]n2c(=O)c3c(nc2c1-c1ccccc1)CCC3 | -3 | -10 | -6 | i | /
CC(=O)c1cc(-c2ccc(Cl)c(Cl)c2)c(=O)n2c1CCC2 | 0 | / | / | / | /
CC[C@]12c3[nH]c4cc(-c5ccco5)ccc4c3CCN1C(=O)[C@@H](CC(=O)NCC13CC4CC(CC(C4)C1)C3)C[C@@H]2C(=O)N1CCN(C(=O)C2CC2)CC1 | -13 | 30 | 25 | / | /
CN=C1SC(CC(=O)Nc2c(C)cccc2C)C(=O)N1/N=C/c1cccs1 (stereo not given) | 1 | -5 | -4 | i | /
CCCCCCCCN1C(=O)[C@@H](CC(=O)NCc2ccccc2)C[C@@]2(C(=O)OC)C1=C[C@H](COCc1ccccc1)O[C@@H]2C | 0 | / | / | / | /
CCCc1cc(=O)oc2c3c(cc(OCC(=O)NCC4CCC(C(=O)O)CC4)c12)OC(C)(C)CC3 (stereo not given) | -2 | -10 | -6 | / | /
O=C(CSc1ccc2nnc(-c3ccccn3)n2n1)N1CCOCC1 | 1 | 2 | -1 | / | /
O=C1CC(c2cccc([N+](=O)[O-])c2)c2c(ccc3ccccc23)N1 (stereo not given) | 1 | -9 | 55* | i | 49*
COc1ccc([N+](=O)[O-])cc1NC(=O)C(C)OC(=O)CC1CCCC1 (stereo not given) | 0 | 16 | 79* | i | 61*
O=C(NCCCCc1ccccc1)c1cc([N+](=O)[O-])cc([N+](=O)[O-])c1 | 0 | -9 | 52* | i | 53*

High-throughput results as filed in PubChem BioAssay.
